Mac1 fbg inh: blocks human CD11b/CD18 adhesion to fibrinogen; P05107+P11215; K562 CD11b/CD18 adhesion to fibrinogen, ATPlite luminescence; Mn2+ added to activate the integrin; inhibition, % at 10 µM; 93,000 tested, 0.54% active; AID 1497;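 active means primary inhibition of 50% or more at 10 µM, then 40% or more on retest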
PTK2B oligo ant: blocks oligomerization of human Pyk2 in cells. 99,000 tested, 0.83% active. z-score (the deposit names both 25 µM and 10 µM). AID 1347419. Q293 cells, Pyk2 FERM NanoBiT luminescence; stronger effect = lower value;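 active means Z-score of -3 or lower, scaled per plate to the spread of control and sample wells; inactive means z-score above -3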;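 further: negative z-score means lost luminescence so less FERM oligomerization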
Target sequence (Q14289 whole entry, looked up): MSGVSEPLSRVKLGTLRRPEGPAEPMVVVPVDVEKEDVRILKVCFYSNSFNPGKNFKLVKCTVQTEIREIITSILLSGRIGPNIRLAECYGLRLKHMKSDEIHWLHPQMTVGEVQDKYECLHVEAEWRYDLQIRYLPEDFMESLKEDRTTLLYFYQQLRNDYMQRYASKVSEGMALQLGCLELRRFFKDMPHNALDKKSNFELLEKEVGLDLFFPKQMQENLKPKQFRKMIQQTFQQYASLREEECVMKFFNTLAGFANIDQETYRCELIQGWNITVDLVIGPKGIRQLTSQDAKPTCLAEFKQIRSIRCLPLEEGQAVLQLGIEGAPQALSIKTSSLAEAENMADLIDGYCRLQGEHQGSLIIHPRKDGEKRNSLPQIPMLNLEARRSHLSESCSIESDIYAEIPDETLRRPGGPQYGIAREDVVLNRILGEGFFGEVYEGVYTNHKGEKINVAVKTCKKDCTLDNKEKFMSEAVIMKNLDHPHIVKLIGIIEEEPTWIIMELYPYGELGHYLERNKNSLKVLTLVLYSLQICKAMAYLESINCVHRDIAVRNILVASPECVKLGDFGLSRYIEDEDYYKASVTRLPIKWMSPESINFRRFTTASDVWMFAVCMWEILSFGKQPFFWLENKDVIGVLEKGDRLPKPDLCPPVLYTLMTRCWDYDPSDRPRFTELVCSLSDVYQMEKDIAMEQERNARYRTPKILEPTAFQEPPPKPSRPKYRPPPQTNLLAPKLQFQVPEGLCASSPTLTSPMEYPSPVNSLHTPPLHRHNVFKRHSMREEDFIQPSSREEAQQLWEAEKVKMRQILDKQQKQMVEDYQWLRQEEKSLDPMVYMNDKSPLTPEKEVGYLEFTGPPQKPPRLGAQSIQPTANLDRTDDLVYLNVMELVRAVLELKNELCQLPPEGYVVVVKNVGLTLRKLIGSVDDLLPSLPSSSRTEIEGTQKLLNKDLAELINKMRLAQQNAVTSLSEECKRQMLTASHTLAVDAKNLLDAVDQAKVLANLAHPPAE
CD11b adhes enh: enhancers of human CD11b/CD18 binding to fibrinogen; P05107+P11215; K562 CD11b/CD18 adhesion to fibrinogen, ATPlite luminescence; activation, % at 10 µM; 93,000 tested, 0.07% active;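 active means 10 µM primary screen giving 50% or more activity, confirmed by 40% or more on retest at that dose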
FAK blocker: inhibitors of human focal adhesion kinase; Q05397; biochemical FAK kinase activity assay; inhibition, %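 (tested at 7 µM)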; 97,000 tested, 0.84% active; in the data active means inhibition above about 19%;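 further: 0% = DMSO and 100% = reference compound high control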
The depositor's hits bear a star; · = no result shown. This is a sample that favours compounds with a hit; in the whole collection about 1.8% have one here.

SMILES | Mac1 fbg inh | PTK2B oligo ant | CD11b adhes enh | FAK blocker
O=C(c1cc(C2CC2)nc2ccccc12)N1N=C(C(F)F)CC1(O)C(F)F (stereo not drawn) | · | -0.21 | · | 1.9
O=C(Nc1ncc(Br)s1)C(Cc1ccccc1)n1cccc1 (stereo not drawn) | 79.2* | · | -6.7 | -3.5
CCOc1ccc(NC(=O)C(c2ccccn2)N(C(=O)CCl)c2ccc(F)cc2)cc1 (stereo not drawn) | -10.8 | · | -2.3 | ·
CC(C)c1cc(C(=O)NNC(=S)NCc2ccco2)c(O)c(C(C)C)c1 | 104.4 | · | -9.7 | ·
Cc1ccc(C(=O)Nc2ccc(S(=O)(=O)N3CCc4ccccc43)cc2)o1 | 63.1 | -1.83 | -5.2 | 1.7
Cn1c(-c2ccc(C=O)s2)nc2c3ccccc3c3ccccc3c21 | 7.6 | -3.59* | 20.4 | -3.6
CCOC(=O)N1CCN(S(=O)(=O)c2cc(OCC(=O)NC3CCCCC3)c(C)cc2Cl)CC1 | 0.0 | -0.23 | -1.1 | 2.3
O=C(NC1CCCC1)c1sc(=S)n2c1[nH]c(=O)c1ccccc12 | 94.9* | -3.14* | -7.8 | -3.2
O=C1CC(O)(C(F)(F)F)Oc2c1ccc1ccccc21 (stereo not drawn) | 89.6* | -1.24 | -6.8 | 2.4
Cc1c(C(N)=O)sc2ncn(CC(=O)N3CCC(C)CC3)c(=O)c12 | -11.5 | 1.11 | -2.8 | 0.3
COc1ccccc1C(c1nnnn1CCc1ccccc1)N1CCN(c2ccccc2)CC1 (stereo not drawn) | -4.7 | -2.04 | -3.0 | -4.2
O=C(Nc1ccccc1C(=O)O)c1ccccc1 | -22.3 | -0.39 | -4.5 | -3.5
CC(=O)Nc1nc(=S)ss1 | 9.3 | 0.82 | -3.0 | -2.2
CCCc1nc2ccccc2c(C(=O)OCC(=O)Nc2ccc(S(=O)(=O)N3CCOCC3)cc2)c1CC | 25.0 | -4.55* | -3.4 | 2.7
COc1ccc(-c2c3c(nc4sc(C(=O)Nc5cc(C)on5)c(N)c24)CCC3)cc1 | 27.3 | 0.15 | 109.3 | 0.4
C=C(C)COc1ccc(-c2nc(N)ncc2Oc2ccccc2OCC)c(O)c1 | -28.7 | -4.45* | 18.4 | 1.8
COc1ccccc1-n1c(SCC(=O)NC2CCS(=O)(=O)C2)nc2cc([N+](=O)[O-])ccc21 (stereo not drawn) | -2.6 | · | 5.8 | ·
O=C(CSc1ccc(-c2ccco2)nn1)c1ccccc1 | 3.5 | · | -0.6 | ·
CC[n+]1c(/C=C2\C=C(C)CC(C)(C)C2)sc2ccccc21 | 72.7* | -0.75 | -5.7 | -2.1
COc1ccc(S(=O)(=O)Nc2ccc3ccccc3c2)cc1C | 10.4 | -3.23* | -2.1 | 0.1
Cc1ccc2c(n1)CC(C)(C)CC2=O | · | 1.25 | · | 1.8
Cc1c(C(=O)C(=O)N2CCCc3ccccc32)c2ccccc2n1C | -3.9 | · | -2.4 | ·
O=C(Nc1cccnc1)C(Cc1ccccc1)n1cccc1 (stereo not drawn) | -11.7 | · | -1.6 | 2.4
CC[n+]1c(/C=C2/C=C(C)CC(C)(C)C2)sc2ccc(OC)cc21 | · | -1.31 | · | -0.2
Cc1ccc(Nc2n[nH]c(C)c2[N+](=O)[O-])cc1C | -0.3 | · | 7.5 | ·
SMILES | Mac1 fbg inh | PTK2B oligo ant | CD11b adhes enh | FAK blocker
Cc1nc(NS(=O)(=O)c2ccc(Br)cc2)c2c3c(sc2n1)CCC3 | 92.7* | -2.66 | -10.9 | -5.2
COc1ccc(CC(=O)OCC(=O)NCCc2ccccc2)cc1OC | 4.7 | · | 0.8 | ·
CC(C)NC(=O)c1onc(CSc2cccc(Cl)c2)c1C(=O)O | · | · | · | -0.9
CCOc1c(Cl)cc(C(=O)Nc2ccccc2C(=O)O)cc1Cl | 88.6* | -4.05* | -12.3 | -2.3
Cc1ccc2nc(SCC(=O)Nc3cc(C(F)(F)F)ccc3N3CCOCC3)[nH]c2c1 | -33.4 | -3.55* | 0.0 | 0.9
C=CC[n+]1c(-c2ccc(OCC)cc2)csc1NNC(=O)Nc1ccccc1 | 86.5* | -0.46 | -8.0 | -1.2
Cc1ccccc1C(=O)Nc1nc(=S)ss1 | 100.3* | 0.91 | -11.1 | 5.7
CCSc1nnc(NC(=O)C(C)Sc2nc3ccccc3[nH]2)s1 (stereo not drawn) | 27.8 | · | 3.2 | ·
COc1cccc(/C=N/n2c(N)c(S(=O)(=O)c3cccs3)c3nc4ccccc4nc32)c1 | -3.9 | -0.53 | -5.1 | -1.1
COc1ccc2nc(NC(=S)N(C)C)sc2c1 | 60.2* | 0.05 | -4.1 | -1.5
Cc1ccc(C(c2nnnn2CC2CCCO2)N2CCN(c3cccc(C)c3C)CC2)cc1 (stereo not drawn) | 11.0 | -3.44* | 56.2 | 0.8
Cc1cc(Cl)c(S(=O)(=O)NC2CCCC2)cc1OCC(=O)NC1CCCCC1 | -25.2 | -1.72 | 0.3 | 1.9
CC(C)c1ccc(-c2cc(C(=O)N3N=C(C(F)F)CC3(O)C(F)F)c3ccccc3n2)cc1 (stereo not drawn) | 78.5* | -2.43 | -4.5 | -3.8
CC(=O)c1c(N2CCN(C)CC2)[nH]c(-c2ccccc2)nc1=S | 11.4 | 0.86 | 2.1 | 1.0
O=S(=O)(c1ccccc1)N1CCN(c2cc(-c3ccccc3)nc3ncnn23)CC1 | · | -3.79* | · | -3.6
CCn1c(C)cc(/C=C2\SC(=O)N(CC(=O)Nc3ccc(C)c(C)c3)C2=O)c1C | · | -0.35 | · | -3.3
O=C(OCc1ccc(Cl)cc1)c1ccccc1C(=O)c1ccccc1 | 4.5 | -2.21 | 1.0 | 5.3
COC(=O)c1ccc(Cl)c(-c2ccc(/C=N/NC(=O)Nc3ccccc3)o2)c1 | 1.6 | -3.17* | 2.2 | -0.1
CCC(C)C(NC(C)=O)C(=O)NC(=O)NC(c1ccccc1)c1ccccc1 (stereo not drawn) | -2.5 | 0.32 | -2.5 | -1.2
COc1cccc(N2CCN(C(=S)NCc3ccco3)CC2)c1 | · | 1.82 | · | -1.5
O=C(c1cc(C2CC2)nc2ccc(Br)cc12)N1N=C(C(F)F)CC1(O)C(F)F (stereo not drawn) | · | -3.32* | · | 2.0
O=C(CSc1nc2ccccc2o1)Nc1cc(C(F)(F)F)ccc1N1CCOCC1 | 15.4 | -1.21 | -1.1 | -0.7
CCN(CC)S(=O)(=O)c1ccc2c(c1)nc(SCC(=O)NC1CC1)n2-c1ccccc1OC | 19.3 | -3.3* | 2.6 | -0.6
CCN(C(=O)c1cnc(N2CCN(c3ncccn3)CC2)c2ccccc12)c1cccc(Cl)c1 | · | -3.3* | · | -0.2
O=C(Nc1ccccc1N1CCOCC1)c1ccccc1NS(=O)(=O)c1ccc(F)c(F)c1 | 74.6* | -1.18 | -4.1 | -4.6
SMILES | Mac1 fbg inh | PTK2B oligo ant | CD11b adhes enh | FAK blocker
Cc1ccccc1Oc1ccc(S(=O)(=O)NCCC(=O)O)cc1 | 2.6 | -3.51* | 0.2 | -0.1
N#Cc1c(C(F)(F)F)cc(-c2ccccc2Cl)[nH]c1=O | 61.8* | -1.49 | -2.4 | -8.6
CC(C)(C)n1nnnc1C(c1cccs1)N(Cc1ccccc1)Cc1cccnc1 (stereo not drawn) | · | -4.18* | · | 0.0
NC(=O)c1ccccc1NC(=O)/C=C/c1cccc(Cl)c1 | · | -3.23* | · | 9.1
CCOC(=O)c1ccc(S(=O)(=O)Nc2ccc3cn[nH]c3c2)cc1 | · | -3.01* | · | -2.7
COc1ccc(S(=O)(=O)Nc2ccc(S(=O)(=O)N3CCCCC3)cc2)cc1C | 27.7 | -3.29* | -1.6 | 4.5
O=C(NCCO)c1ccc2nc(-c3ccco3)c(-c3ccco3)nc2c1 | -12.2 | -1.17 | -1.1 | 7.4
CCCCN(CCCC)S(=O)(=O)c1ccc(NC(=O)c2cccs2)cc1 | 50.9 | -3.16* | -2.1 | 1.8
S=c1sc(SCCOc2ccccc2)nn1-c1ccccc1 | 0.7 | · | -2.2 | ·
